A short description of test [1]: liver-stage malaria parasite growth inhibition, primary screen, cell-based, HepG2, luciferase luminescence, HepG2 viability (AID 624349; in the data active means parasite load remaining mostly below about 12%, no sharp cut-off; inactive means mostly above about 10%;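 further: 100% = mean of DMSO negative control wells on the same plate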). As to conditions: P. berghei liver stage in HepG2, luciferase luminescence, concentration not given here; parasite load remaining: stronger effect = lower value; viability: measured here: HepG2 viability without parasites.
Test [2] is described as follows: differential killing of epithelial or mesenchymal cells, primary screen, imaging, PC-3E GFP, TEM4-18 mCherry, co-culture (AID 1345086;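 active means compounds killing one labelled cell type while sparing the other, by normalised counts and ratio limits, not self-fluorescent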;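 on all read-outs here: cells exposed to compound for 72 h before imaging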;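 on red/green cell ratio (normalised): normalised mesenchymal count divided by normalised epithelial count so high means epithelial killing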). Conditions: imaging cell counts, at 1 µM; for red/green cell ratio (normalised): actives lie on both sides.
In test [3] the test system is Aerobactin synthetase IucA (Klebsiella pneumoniae hvKP1). Nature of the test: Biochemical IucA enzyme inhibition primary screen of the Spectrum library (AID 1346200).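 Further: 100% = wells without compound and 0% = wells lacking enzyme.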 As to conditions: malachite green pyrophosphate, A620, at 8 µM, stronger effect = lower value.
Test [4] in a line: polyglutamine-triggered caspase-3 activation inhibitors, cell-based (AID 1583). Conditions: polyglutamine-induced caspase-3 activation, cell assay; stronger effect = higher value;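 tested at 10 µM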.
Test [5] in a line: suppressors of polyQ aggregation in yeast, 75Q-TubU reporter (AID 1593). Conditions: Yeast 75Q polyglutamine aggregation reporter.
Test [6] can be described thus: rescue of polyQ-huntingtin neuronal dysfunction in worms, whole organism, C. elegans mechanosensory neurons, N-terminal huntingtin (AID 1599). Conditions: touch response, stronger effect = higher value.
Test [7] in a line: inhibitors of mitochondrial cytochrome c release, biochemical, purified mitochondria (AID 1603).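 Further: mouse liver mitochondria challenged with calcium chloride; signal normalized to the plate average as 100%.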 As to conditions: stronger effect = lower value.
Test [8] can be described thus: inhibitors of polyQ protein aggregation (AID 1604). As to conditions: polyglutamine-induced protein aggregation inhibition assay; stronger effect = higher value; tested at 2.5 µM.
Test [9] is described as follows: enhancers of glutamate uptake in motor neurons, MN-1 cell line (AID 1612).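 Further: tested at 1 µM final; 0% = mean of DMSO vehicle wells on each plate; positive means more glutamate uptake than control and negative means less.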 Conditions: MN-1 motor neuron cells, stronger effect = higher value.
Test [10] can be described thus: reducers of polyQ inclusions in PC12 cells, cell-based, NGF-treated PC12, GFPQ80 (AID 1614).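 Further: lower means fewer inclusions and 0 means no inclusions at all.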 Conditions: PC12 NGF-treated GFP-polyQ80 inclusion reduction.
Test [11] is described as follows: suppressors of polyglutamine aggregation in yeast, 75Q-TubH (AID 1616). As to conditions: S. cerevisiae 75Q-TubH polyglutamine aggregation suppression; stronger effect = higher value.
Test [12] in a line: circadian clock period modulators, cell-based, LOPAC library, luminescence reporter (AID 2774).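 Further: values are relative to mean of DMSO wells on each plate.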 As to conditions: circadian reporter cells, at 7 µM, actives lie on both sides.
The nature of test [13]: hESC survival regulators, cell-based (AID 493140).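 Further: cells exposed to compounds for four days before counting.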 Conditions: human embryonic stem cell survival screen; stronger effect = higher value.
In test [14] the test system is Hepatitis C virus NS3 helicase. Nature of the test: HCV NS3 helicase inhibitors, primary screen, biochemical, fluorescence polarization, LOPAC1280 library (AID 687035; in the data active means inhibition above about 37%). As to conditions: Purified HCV NS3 helicase, Cy5-dT15 ssDNA binding fluorescence polarization; stronger effect = higher value; concentration not given here. On the technique in general: In fluorescence polarisation assays a small probe gives low polarisation when free and higher when bound to something large.

Test [15] is described as follows: Cy5 fluorescence quenching or enhancement artefacts, artefact control for HCV NS3 helicase inhibitor project, biochemical, LOPAC1280 (AID 687037). Conditions: Cy5-DNA-NS3h complex fluorescence interference counterscreen. On the technique in general: A counterscreen serves to expose hits that act by an unwanted route or on another target.
Test [16] has as its system Aerobactin synthetase IucA (Klebsiella pneumoniae, hypervirulent). Nature of the test: IucA enzyme inhibition, biochemical, LOPAC library, absorbance readout (AID 1346212).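 Further: 100% = no compound wells and 0% = no enzyme wells.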 As to conditions: IucA enzyme assay, absorbance (OD) readout; stronger effect = lower value;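 tested at 8 µM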.
Test [17] is described as follows: sensitizers of A549 cells to miR-34 induction, primary screen, imaging, A549 dox-inducible miR-34, nuclei and caspase counts (AID 1347080;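 active means compounds whose cell count with miR-34 switched on is under 0.7 times the count with it off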). As to conditions: A549 miR-34 inducible, Hoechst nuclei count, 48 h.
A short description of test [18]: phospholipid biosynthesis inhibitors in animal cells, primary screen, cell-based, LOPAC library, screen 4 (AID 1347384). Conditions: phospholipid biosynthesis inhibition screen, at 10 µM.
Test [19] can be described thus: viability rescue of complex I mutant cybrids, primary screen, cell-based, galactose medium, ATP luminescence (AID 1645843;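 active means z-score of at least 1.8 in each of two replicates, scored against plate mean and spread of sample wells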;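 further: positive z means more ATP and so rescue of galactose-driven cybrid death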). As to conditions: complex I mutant cybrid cells, 72 h, stronger effect = higher value.
The target of test [20] is NAD(+) hydrolase SARM1 (Homo sapiens) (UniProt Q6SZW1). Nature of the test: SARM1 TIR NADase inhibitors, cell lysate, NAD-Glo luminescence (AID 1508614;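 active means compound whose remaining NAD level is above about 45 nM, limit read from the data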). As to conditions: SAM-TIR HEK293T lysate NADase, at 1 µM, stronger effect = higher value.
Test [21] deals with ATP-dependent translocase ABCB1 (Homo sapiens) (UniProt P08183). Nature of the test: MDR1 (ABCB1) efflux transporter inhibition, cell-based (AID 377; in the data active means fluorescence slope change above about 50%). As to conditions: MDR1-expressing cells, fluorescent substrate accumulation slope; stronger effect = higher value; concentration not given here.
Test [22] in a line: survival rescue of mitochondrial mutant cells in low glucose, primary screen, MELAS cybrids, Rieske KO mouse fibroblasts, CellTiter-Glo (AID 1508586;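 active means mean z-score across replicates of 1.96 or higher in either the MELAS or the Rieske mutant cell line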;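 further: z relative to plate mean and SD of compound and empty wells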). For orientation: In ATP-based viability assays light output follows the ATP content of the culture.
Where [23] appears, read: measured here: epithelial PC-3E GFP cell survival.
[24] abbreviates: measured here: mesenchymal TEM4-18 mCherry cell survival.
[25] abbreviates: measured here: relative caspase fold change +Dox/-Dox.
Setting [26] is: measured here: total cells with miR-34 induction, stronger effect = lower value.
[27] abbreviates: measured here: total cells without miR-34 induction.

Where “and” joins values, the source holds several entries; their conditions need not be identical. Equal entries are not always repeated. Records with an inconclusive call do not appear. For part of these data: Measured potencies and affinities stand elsewhere. Calls of active or inactive are those of the source. Unless noted, how the calls were made is not given here.

Sequence of ATP-dependent translocase ABCB1 (Homo sapiens) (P08183 whole entry, looked up): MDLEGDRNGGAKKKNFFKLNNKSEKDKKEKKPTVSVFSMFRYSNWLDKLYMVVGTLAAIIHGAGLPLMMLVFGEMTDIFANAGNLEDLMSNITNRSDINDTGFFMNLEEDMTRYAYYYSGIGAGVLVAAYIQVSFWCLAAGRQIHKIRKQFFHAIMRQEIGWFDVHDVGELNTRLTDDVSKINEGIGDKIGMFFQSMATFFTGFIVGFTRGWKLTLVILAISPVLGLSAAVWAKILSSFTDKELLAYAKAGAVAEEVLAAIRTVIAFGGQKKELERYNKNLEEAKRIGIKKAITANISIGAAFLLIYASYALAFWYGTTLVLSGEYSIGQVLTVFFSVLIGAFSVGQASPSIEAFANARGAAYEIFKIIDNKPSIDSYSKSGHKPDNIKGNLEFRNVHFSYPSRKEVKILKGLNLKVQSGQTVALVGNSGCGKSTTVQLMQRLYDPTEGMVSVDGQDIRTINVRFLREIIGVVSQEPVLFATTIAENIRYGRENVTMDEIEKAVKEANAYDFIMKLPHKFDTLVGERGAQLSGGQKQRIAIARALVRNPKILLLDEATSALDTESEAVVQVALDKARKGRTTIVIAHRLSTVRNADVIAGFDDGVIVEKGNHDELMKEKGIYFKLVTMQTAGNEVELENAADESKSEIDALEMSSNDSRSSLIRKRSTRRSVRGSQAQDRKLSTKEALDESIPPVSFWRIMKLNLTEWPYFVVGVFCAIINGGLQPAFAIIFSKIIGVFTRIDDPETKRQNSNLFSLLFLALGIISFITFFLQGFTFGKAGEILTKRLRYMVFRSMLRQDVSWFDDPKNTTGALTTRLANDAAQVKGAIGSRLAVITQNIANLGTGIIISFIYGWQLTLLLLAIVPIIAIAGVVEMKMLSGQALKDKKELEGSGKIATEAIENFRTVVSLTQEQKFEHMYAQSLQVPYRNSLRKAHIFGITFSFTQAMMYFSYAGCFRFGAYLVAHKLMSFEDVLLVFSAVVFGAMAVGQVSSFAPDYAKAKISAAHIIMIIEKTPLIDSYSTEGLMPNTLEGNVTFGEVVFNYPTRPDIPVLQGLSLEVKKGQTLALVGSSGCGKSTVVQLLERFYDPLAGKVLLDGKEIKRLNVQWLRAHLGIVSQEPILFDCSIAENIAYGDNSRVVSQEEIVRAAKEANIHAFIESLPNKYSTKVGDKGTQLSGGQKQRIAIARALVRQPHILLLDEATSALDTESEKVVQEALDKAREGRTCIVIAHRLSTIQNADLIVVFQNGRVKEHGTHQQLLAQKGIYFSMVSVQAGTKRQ
Sequence of NAD(+) hydrolase SARM1 (Homo sapiens) (Q6SZW1 whole entry, looked up): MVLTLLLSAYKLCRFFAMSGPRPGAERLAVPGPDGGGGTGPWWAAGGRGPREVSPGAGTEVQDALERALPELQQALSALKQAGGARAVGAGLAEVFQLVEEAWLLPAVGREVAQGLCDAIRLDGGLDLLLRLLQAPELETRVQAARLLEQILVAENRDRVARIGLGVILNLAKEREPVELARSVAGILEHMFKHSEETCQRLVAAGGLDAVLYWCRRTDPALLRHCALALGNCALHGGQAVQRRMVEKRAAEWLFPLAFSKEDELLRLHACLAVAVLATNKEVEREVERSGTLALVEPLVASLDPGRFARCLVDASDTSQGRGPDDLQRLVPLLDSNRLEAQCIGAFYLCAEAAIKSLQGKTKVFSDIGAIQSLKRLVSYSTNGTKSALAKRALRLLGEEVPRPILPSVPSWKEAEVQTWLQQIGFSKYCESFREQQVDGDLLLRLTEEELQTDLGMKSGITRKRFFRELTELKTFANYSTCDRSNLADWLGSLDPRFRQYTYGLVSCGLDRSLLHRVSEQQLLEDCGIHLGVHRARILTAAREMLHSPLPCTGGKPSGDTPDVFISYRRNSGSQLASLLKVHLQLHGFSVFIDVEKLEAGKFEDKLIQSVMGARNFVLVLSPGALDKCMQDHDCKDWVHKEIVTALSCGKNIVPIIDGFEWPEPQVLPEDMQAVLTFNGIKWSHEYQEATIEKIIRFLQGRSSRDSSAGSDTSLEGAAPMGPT

With `CC1=C2CCC3C(CC[C@]4(C)C(=O)CCC34)[C@@]2(C)CCC1=O` (stereo partly specified), in test [1], the parasite load remaining was 48.4% (inactive) and the viability (commonly a read-out of living cells in per cent, often relative to untreated cells) is 85.7%. Also, the red/green cell ratio (normalised) in [2] was 0.88 (inactive). In [2] (setting [23]), this compound yielded a normalised cell number of 1.27. Further, the normalised cell number in [2] (setting [24]) came to 1.12. The activity remaining in [3] was 104% (inactive).

`CCC(C)C(=O)O[C@H]1[C@H](O)C2C(CN3CC(C)CCC3[C@@]2(C)O)C2C[C@]34O[C@]5(O)C(OC(=O)C(C)(O)CC)CC[C@@]3(C)C5C(OC(C)=O)[C@@H](OC(C)=O)C4[C@@]21O` (stereo partly specified): the inhibition (commonly the change of the read-out against control, counted positive when it falls) in test [4] was -14%. The compound further returned a score in [5] of 1.53. In [6], this compound showed a rescue above control of -1.62. Also, the cytochrome c release ratio in test [7] worked out at 0.8. The compound also returned an inhibition of aggregation in [8] of 60.8%. The glutamate uptake change in [9] turned out to be 12.6%. In test [10], the inclusion score turned out to be 2. The aggregation suppression score in test [11] worked out at 1.64. In test [1], the parasite load remaining is 35.5% (inactive) and the viability was determined as 65.2%. The red/green cell ratio (normalised) in [2] is 0.9 (inactive). Further, the normalised cell number in test [2] (setting [23]) stood at 1.11. The normalised cell number in test [2] (setting [24]) is 1. Besides, the activity remaining in test [3] is 105% (inactive).

Consider `C[C@@H]1O[C@@H](O[C@H]2CC[C@]3(C=O)C4CC[C@]5(C)[C@@H](C6=CC(=O)OC6)CC[C@]5(O)C4CC[C@]3(O)C2)[C@H](O)[C@H](O)[C@H]1O` (stereo partly specified), for which the parasite load remaining in [1] is 3.9% (inactive). For the same compound, the viability in [1] was 51%. Further, the red/green cell ratio (normalised) in [2] is 0.21 (inactive). Moreover, the values for the normalised cell number in test [2] (setting [23]) and in test [2] (setting [24]) were 0.1 and 0.02, respectively. Besides, the activity remaining in test [3] was 95.5% (inactive).

`CC(=O)OCC1=C(C(=O)O)N2C(=O)[C@@H](NC(=O)CCCC(N)C(=O)O)C2SC1` (stereo partly specified): the inhibition in test [4] worked out at 10.9%. The compound further had a score in [5] of 1.28. Besides, in test [7], the cytochrome c release ratio came out at 1.12. This compound had an inhibition of aggregation in test [8] of 39.4%. Also, the glutamate uptake change in test [9] is 3.72%. For the same compound, the inclusion score in [10] came to 2. This compound also showed an aggregation suppression score in [11] of 1.03. For the same compound, in test [1], the parasite load remaining was 94.5% (inactive) and the viability came out at 67%. Besides, the red/green cell ratio (normalised) in [2] is 0.94 (inactive). In [2] (setting [23]), this compound showed a normalised cell number of 1.04. Besides, the normalised cell number in test [2] (setting [24]) stood at 0.98. Further, the activity remaining in [3] was 111% (inactive).

Regarding `C[N+]1(C)C2CCC1CC(OC(=O)C(CO)c1ccccc1)C2` (stereo unspecified), the period change in [12] is 0.05 hour (inactive) and -0.075 hour (inactive). Moreover, the survival in test [13] is 5.08 (inactive). Also, in test [1], the parasite load remaining was 37.4% (inactive). Further, the viability in [1] was found to be 106%. Besides, in [14], the inhibition was -4% (inactive) and -3% (inactive). Besides, the fluorescence ratio (interference) in test [15] was 1 (inactive). In addition, in test [2], the red/green cell ratio (normalised) is 1.05 (inactive). In addition, the normalised cell number in test [2] (setting [23]) amounted to 0.95; in test [2] (setting [24]) it was 1. The remaining activity (in general, the signal under treatment as a percentage of the control signal) in [16] is 112% (inactive). Besides, the fold change in test [17] (stronger effect = lower value) was 1.08 (inactive) and 0.98 (inactive) and 0.858 (inactive); in test [17] (setting [25]) it was 1.57 and 0.863 and 5.64. Also, the cell count in [17] (setting [26]) was 9760 and 10000 and 10600; in test [17] (setting [27]), 9050 and 10200 and 12400. In test [18], the call was inactive. In addition, the z-score in [19] is 0.49 (inactive) and 0.65 (inactive).

On to `CC[C@H]1CN2CCC1C[C@@H]2[C@@H](O)c1ccnc2ccc(OC)cc12` (stereo partly specified), for which the inhibition in test [4] is -3.48%. In test [5], this compound gave a score of 1.22. This compound also registered a rescue above control in [6] of -8.65. In addition, in test [7], the cytochrome c release ratio came out at 0.67. In addition, the inhibition of aggregation in test [8] came to 32.5%. Also, the glutamate uptake change in [9] was determined as 1.44%. This compound returned an inclusion score in test [10] of 2. The same compound showed an aggregation suppression score in test [11] of 1.35. For the same compound, the parasite load remaining in test [1] was 20% (inactive). In addition, in test [1], the viability worked out at 79.3%. Besides, the red/green cell ratio (normalised) in test [2] was 0.99 (inactive). Further, the values for the normalised cell number in [2] (setting [23]) and in test [2] (setting [24]) were 1.01 and 1, respectively. Besides, the activity remaining in [3] was 117% (inactive).

Take `C=CCN=C=S`: in test [2], the red/green cell ratio (normalised) is 0.88 (inactive). Moreover, the normalised cell number in [2] (setting [23]) is 1.07; in test [2] (setting [24]) it was 0.93. The fold change is 1.01 (inactive) in test [17] (stronger effect = lower value) and 0.842 in test [17] (setting [25]). Also, the results for the cell count in test [17] (setting [26]) and in test [17] (setting [27]) were 7390 and 7280, respectively. Further, the remaining NAD in test [20] is 10 nM (inactive).

Take `C[N+]1(C)CCOC(O)(c2ccc(-c3ccc(C4(O)C[N+](C)(C)CCO4)cc3)cc2)C1` (stereo unspecified): the fluorescence slope change in test [21] is 1.8% (inactive). The period change in test [12] is 0.02 h (inactive). The survival in test [13] is 3.33 (inactive). Moreover, the parasite load remaining in test [1] was 172% (inactive) and 77.5% (inactive). Besides, in test [1], the viability was 105% and 75.6%. Moreover, the inhibition in test [14] was 3% (inactive). Besides, the fluorescence ratio (interference) in [15] is 1 (inactive). The red/green cell ratio (normalised) in test [2] is 0.92 (inactive). The normalised cell number was 1.15 in test [2] (setting [23]) and 1.05 in [2] (setting [24]). Moreover, the remaining activity in [16] is 108% (inactive). Moreover, the fold change in test [17] (stronger effect = lower value) was 1.02 (inactive) and 0.872 (inactive); in test [17] (setting [25]) it was 0.804 and 1.21. Besides, the cell count in test [17] (setting [26]) is 10300 and 8560; in test [17] (setting [27]), 10200 and 9810. Also, in test [18], the outcome was inactive. Besides, the z-score is -0.344 (inactive) in [22] (MELAS cybrid survival, CellTiter-Glo 48 h, stronger effect = higher value); -0.223 in test [22] (Rieske KO mouse fibroblast survival, CellTiter-Glo 72 h); 0.135 (inactive) in test [19].

The values above are taken from PubChem BioAssay.
